Active and inactive are the calls of the source. How the calls were made is not given here.
target: Bifunctional epoxide hydrolase 2 (Homo sapiens) (UniProt P34913); assay: sEH inhibitor concentration-response potency, dose response, biochemical, human sEH, fluorescence, Infinite200 (AID 1026); settings: recombinant human sEH, fluorogenic substrate, at 0.2 µM, active compounds read high
Sequence (P34913 whole entry, looked up): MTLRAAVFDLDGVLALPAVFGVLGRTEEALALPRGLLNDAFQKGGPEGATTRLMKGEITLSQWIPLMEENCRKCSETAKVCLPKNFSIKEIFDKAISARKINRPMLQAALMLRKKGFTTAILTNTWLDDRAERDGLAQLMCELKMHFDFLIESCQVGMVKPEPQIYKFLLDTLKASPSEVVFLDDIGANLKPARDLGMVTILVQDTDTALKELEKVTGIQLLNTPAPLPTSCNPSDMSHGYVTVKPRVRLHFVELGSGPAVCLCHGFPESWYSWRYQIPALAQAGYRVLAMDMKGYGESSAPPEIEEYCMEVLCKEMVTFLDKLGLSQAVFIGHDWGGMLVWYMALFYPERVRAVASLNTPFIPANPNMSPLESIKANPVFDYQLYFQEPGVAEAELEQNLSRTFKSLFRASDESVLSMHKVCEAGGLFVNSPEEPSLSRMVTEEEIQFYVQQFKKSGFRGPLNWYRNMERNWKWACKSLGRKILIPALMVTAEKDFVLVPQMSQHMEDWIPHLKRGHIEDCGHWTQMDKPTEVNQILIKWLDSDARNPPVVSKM

inhibition, inactive:
Cc1ccccc1OCCCC(=O)Nc1ccc(Br)cc1 69.8%
Cc1oc(-c2ccccc2F)nc1CN1CCC(C(=O)NC2CCCCCCC2)CC1 63.1%
CCOc1ccc(NC(=O)NCC2CCN(c3ccc(OC)cc3)C2)cc1 (stereo not given) 26.9%
Cc1cc(N2CCCC(C(=O)Nc3ccc4c(c3)CCC4)C2)n2ncnc2n1 (stereo not given) 50.2%
CC(Cc1cccs1)NC(=O)NC1CCCCC1 (stereo not given) 57.2%
CC1CCCN(S(=O)(=O)c2ccc(NC(=O)c3cccc(-n4cnnn4)c3)cc2)C1 (stereo not given) 59%
O=C(Nc1ccc(Cl)c(C(F)(F)F)c1)C1CCCN(S(=O)(=O)c2cnc[nH]2)C1 (stereo not given) 72.5%
NS(=O)(=O)c1ccc(CNC(=O)/C=C/c2c(Cl)cccc2Cl)cc1 51.6%
Cc1c(Cl)c([N+](=O)[O-])nn1Cc1ccc(C(=O)N/N=C\c2cccc(Br)c2)o1 66.8%
Cc1cc2nc(-c3ccc(SCC(=O)N4CCc5ccccc54)nc3)[nH]c2cc1C 56.7%
C=CCN1C(=O)CSc2ccc(C(=O)NCCC3=CCCCC3)cc21 55.8%
O=C(CN1C(=O)c2ccccc2S1(=O)=O)Nc1ccc(S(=O)(=O)N2CCCCC2)cc1 49.9%
O=C(Nc1ccc(N2CCOCC2)cc1)Nc1ccc(Cl)c(Cl)c1 40%
COc1ccc(CNC(=O)/C=C/c2cc3c(cc2Br)OCO3)cc1 58.5%
CCCCCC(=O)Nc1ccc2oc(-c3cncc(Br)c3)nc2c1 51.2%
O=C1CSc2ccc(C(=O)NCCC3=CCCCC3)cc2N1 51.9%
CCc1cccc(NC(=O)NC2CCCCC2)c1 70.5%
CCN(CCNC(=O)Nc1ccc(Cl)cc1)c1ccccc1 39.1%
Cc1oc(-c2ccccc2F)nc1CN1CCC(C(=O)NCCC2=CCCCC2)CC1 56.5%
O=C(N/N=C/c1cccc(O)c1)c1csc2ccccc12 54.3%
CC(=O)NC1CC2CCCC(C1)N2C(=O)Nc1ccc(Cl)c(C(F)(F)F)c1 (stereo not given) 41.4%
CCn1c(C(=O)N2CCC(C(=O)NCCCSC3CCCCC3)CC2)cc2sccc21 61.7%
CC(Cc1cccs1)NC(=O)Nc1ccc(Cl)c(Cl)c1 (stereo not given) 65.5%
CCOC(=O)CSc1nc2ccccc2c(=O)n1CC1CCC(C(=O)NCc2ccco2)CC1 (stereo not given) 45.6%
Cc1ccc2c(c1)nnn2C1CCN(C(=O)NC23CC4CC(CC(C4)C2)C3)CC1 60.5%
CC1CCCC(NC(=O)Nc2cccs2)C1C (stereo not given) 49.2%
O=C(NCCC1=CCCCC1)NC1CCCCC1 70.5%
O=C(Nc1ccc(OC(F)F)cc1)Nc1cccc(C(F)(F)F)c1 63.2%
Cc1nn(Cc2ccccc2Cl)c(C)c1NC(=O)NC12CC3CC(CC(C3)C1)C2 66%
COc1ccccc1NS(=O)(=O)c1cccc(C(=O)NN)c1 42.3%
COc1ccc(CNC(=O)C2CCC(CNS(=O)(=O)c3cccc4nsnc34)CC2)cc1 (stereo not given) 74.4%
CCCC(=O)Nn1cnc2c(c1=O)C1(CCCCC1)Cc1ccccc1-2 71.2%
NNC(=O)c1cccc(COc2cccc(Br)c2)c1 37.1%
O=C(NCC1CCCC(CNC(=O)N2CCc3ccccc32)C1)N1CCc2ccccc21 (stereo not given) 60.4%
O=C(CSCc1ccc(Cl)cc1)N/N=C/c1ccc(Cl)cc1Cl 55.6%
O=C(c1ccc2c(=O)n(Cc3ccc4c(c3)OCO4)c(=S)[nH]c2c1)N1CCCCC1 47.4%
COc1ccc(C2CCCN2C(=O)Nc2ccc(Cl)cc2)cc1OC (stereo not given) 71.3%
O=C(NCc1ccccc1Cl)c1ccc(Cn2cc(C(F)(F)F)ccc2=O)cc1 52.6%
O=C(Nc1ccc2c(c1)OCCO2)NC12CC3CC(CC(C3)C1)C2 72.8%
CCC(=O)N1CCc2cc(S(=O)(=O)CCC(=O)NCCC3=CCCCC3)ccc21 40%
